The source made the active and inactive calls. Calls come from the whole dose curve; as a rule, active = well fitted curve in the direction sought with a large enough effect; inconclusive = small, poorly fitted or top-dose-only effect, or effect the other way, or another doubt; inactive = no such curve, though single readings can be large or run the other way.
assay: qHTS of Nrf2 Activators: LOPAC Validation (AID 624149); conditions: Nrf2/ARE reporter cell assay; series mostly up to 46.1 µM; activation: at the top concentration; note: 0% is about no effect
Method in brief: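 Luminescence read-out of ARE-luciferase activation: AREc32_Fluc cells treated with compounds for 24 hr at 37 deg C, then lysed with Steady-Glo for 30 min at room temperature before reading.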

SMILES | activation | outcome
Cc1ccc(S(=O)(=O)/C=C/C#N)cc1 | -1.6% (inactive) | 
OC[C@H]1O[C@@H](n2cnc3c(Nc4ccccc4)ncnc32)[C@H](O)[C@@H]1O | -1.64% (inactive) | 
NC(CCCP(=O)(O)O)C(=O)O (stereo not drawn) | 1.05% (inactive) | 
NC(=S)NCCC[C@H](N)C(=O)O | -1.55% (inactive) | 
COc1cc2nc(N3CCN(C(=O)OCc4ccccc4)C(C(=O)NC(C)(C)C)C3)nc(N)c2cc1OC (stereo not drawn) | -1.61% (inactive) | 
Oc1ccc(C2CNCc3sccc32)cc1O (stereo not drawn) | -0.257% (inactive) | 
NC(=S)c1ccc[n+]([C@@H]2O[C@@H](COP(=O)([O-])OP(=O)(O)OC[C@H]3O[C@@H](n4cnc5c(N)ncnc54)[C@H](OP(=O)(O)O)[C@@H]3O)C(O)C2O)c1 (stereo partly drawn) | 1.03% (inactive) | 
NCCCCCCCCCCN | -2.01% (inactive) | 
COC(=O)c1c(C)[nH]c(C)c1C(=O)c1ccccc1Cc1ccccc1 | 1.09% (inactive) | 
O=C(O)c1cc(=O)c2c(Cl)cc(Cl)cc2[nH]1 | -1.93% (inactive) | 
CN(C)CCCO[C@@H]1[C@H]2OC(C)(C)O[C@H]2O[C@@H]1[C@H](O)CO | -0.922% (inactive) | 
CC1CN(S(=O)(=O)c2cccc3cnccc23)CCN1 (stereo not drawn) | -1.73% (inactive) | 
N=C(N)SCCc1ccc(CCSC(=N)N)cc1 | -1.84% (inactive) | 
CC(N)C(=O)OC(C)(C)Cc1ccc(Cl)cc1 (stereo not drawn) | -2.33% (inactive) | 
Cc1ccc(O)c(N=Nc2ccccc2)n1 | 10.4% (inactive) | 
COc1cccc(OC)c1OCCNCC1COc2ccccc2O1 (stereo not drawn) | -1.53% (inactive) | 
NC[C@H]1O[C@@H](n2cnc3c(N)ncnc32)[C@H](O)[C@@H]1O | -0.922% (inactive) | 
Ic1ccc(N2CCN(Cc3c[nH]c4ncccc34)CC2)cc1 | -1.94% (inactive) | 
C[C@@H](CN1CCC(Cc2ccccc2)CC1)[C@@H](O)c1ccc(O)cc1 | -1.49% (inactive) | 

SMILES | activation | outcome
CCCCCCCCc1ccc(-c2ccc(C(=O)O)cc2)cc1 | -2.36% (inactive) | 
C[N+]1(C)C2CC(OC(=O)[C@H](CO)c3ccccc3)CC1C1OC12 (stereo partly drawn) |  | inactive
CC(C)ON([C@@H](C(=O)NO)C(C)C)S(=O)(=O)c1ccc(-c2ccccc2)cc1 | -0.321% (inactive) | 
CN(C)C(N)=NCCC[C@H](N)C(=O)O | -1.42% (inactive) | 
CN(C)c1nc(N)c(C(=O)N=C(N)N)nc1Cl | -2.2% (inactive) | 
COc1cc2c(CCNC(C)=O)c[nH]c2cc1Cl | -0.318% (inactive) | 
O=C(CCCCCN1CCN(c2ccccc2-c2ccccc2)CC1)NC1CCCc2ccccc21 (stereo not drawn) | 6.58% (inactive) | 
C[N+](C)(C)CCOP(=O)(O)OP(=O)([O-])OC[C@H]1O[C@@H](n2ccc(N)nc2=O)[C@H](O)[C@@H]1O | -0.42% (inactive) | 
O=c1[nH]c2cc(C(F)(F)F)ccc2n1-c1cc(C(F)(F)F)ccc1O | -1.14% (inactive) | 
CO/S(=N\S(=O)(=O)c1ccc(Cl)cc1)c1ccc([N+](=O)[O-])cc1 (stereo not drawn) | -1.97% (inactive) | 
NC(N)=NC(=O)c1nc(Cl)c(N2CCCCCC2)nc1N | -1.01% (inactive) | 
O=C(O)[C@@H]1C[C@@H](C(=O)O)N1 | 0.545% (inactive) | 
CCCCCCCCCCCCCCCCCC(=O)OC(CC(=O)O)C[N+](C)(C)C (stereo not drawn) | -0.687% (inactive) | 
N#C/C(=C\c1ccc(O)c(O)c1)C(=O)c1ccc(O)c(O)c1 | -1.52% (inactive) | 
CC1(C)CCC=[N+]1[O-] | -2.1% (inactive) | 
C#CCN1C(C)=C(C(=O)OC)C(c2cccc([N+](=O)[O-])c2)C(C(=O)OCC)=C1C (stereo not drawn) | 6.85% (inactive) | 
O=[N+]([O-])c1ccc(CSc2ncnc3c2ncn3[C@@H]2O[C@H](CO)[C@@H](O)[C@H]2O)cc1 | -2.22% (inactive) | 
CSc1ccccc1N1CCN(CCCCCC(=O)NC2CCCc3ccccc32)CC1 (stereo not drawn) | -1.91% (inactive) | 
CC(=O)N[C@H](C(=O)O)C(C)(C)SN=O | 9.28% (inactive) | 

Source: PubChem BioAssay (NCATS)
